High-throughput results from PubChem.
Mtb bLac sens – beta-lactam sensitization of Mtb H37Rv, H37Rv; 330,000 tested, 0.27% active; inhibition, % at 25 µM; AID 434955, 2010; M. tuberculosis H37Rv growth with meropenem, percent inhibition; call rule not given here;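 further: growth measured after seven days incubation then overnight dye step; 0% = bacteria only wells and 100% = bacteria with antibiotic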
RecA splice inh – Mtb RecA intein splicing inhibitors, primary screen, biochemical, fluorescence, HTS. Protein RecA (Mycobacterium tuberculosis (strain ATCC 25618 / H37Rv)), P9WHJ3. cell-free RecA intein splicing. inhibition, % (no concentration beside the values). 290,000 tested, 0.75% active. AID 2221, 2009; in the data active means inhibition above about 30%; inconclusive means no clear call, values can overlap the other calls;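 further: 0% = vehicle wells and 100% = reference inhibitor control wells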
Target sequence (P9WHJ3 whole entry, looked up, canonical isoform): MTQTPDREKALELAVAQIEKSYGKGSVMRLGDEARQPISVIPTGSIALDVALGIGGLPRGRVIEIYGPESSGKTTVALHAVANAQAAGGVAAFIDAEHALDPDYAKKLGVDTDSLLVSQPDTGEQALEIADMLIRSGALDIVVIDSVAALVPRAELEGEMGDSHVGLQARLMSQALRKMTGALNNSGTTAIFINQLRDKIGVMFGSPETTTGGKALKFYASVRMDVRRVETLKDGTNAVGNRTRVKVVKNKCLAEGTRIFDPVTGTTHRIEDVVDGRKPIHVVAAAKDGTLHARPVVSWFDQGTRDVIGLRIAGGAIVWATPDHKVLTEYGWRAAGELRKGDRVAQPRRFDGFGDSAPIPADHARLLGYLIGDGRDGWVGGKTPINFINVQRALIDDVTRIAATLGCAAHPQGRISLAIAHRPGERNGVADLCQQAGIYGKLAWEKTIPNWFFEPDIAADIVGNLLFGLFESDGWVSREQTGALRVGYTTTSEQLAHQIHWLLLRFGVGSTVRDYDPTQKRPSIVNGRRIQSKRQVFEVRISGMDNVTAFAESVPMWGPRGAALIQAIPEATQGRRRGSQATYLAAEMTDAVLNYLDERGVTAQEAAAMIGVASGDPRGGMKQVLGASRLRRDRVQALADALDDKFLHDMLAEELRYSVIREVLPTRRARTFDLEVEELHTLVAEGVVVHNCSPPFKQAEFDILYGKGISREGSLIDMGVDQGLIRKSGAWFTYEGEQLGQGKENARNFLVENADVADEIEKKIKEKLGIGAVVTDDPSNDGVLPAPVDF
TcdB GH inh – TcdB glycohydrolase inhibitors, primary screen, biochemical, single point, plate reader. TcdB glycohydrolase enzymatic assay. inhibition, % at 9.99 µM. 350,000 tested, 0.24% active. AID 652162, 2013; in the data active means inhibition above about 10%
Mtb UGM inh – M. tuberculosis UGM enzyme inhibitors, primary screen, biochemical, fluorescence polarization, single point | purified UGM, fluorescence polarization probe displacement | inhibition, % at 10 µM | 320,000 tested, 0.06% active; in the data active means inhibition above about 10%, passing the limit was not always enough; inconclusive means no clear call, values can overlap the other calls
MazF activator – activators of E. coli MazEF toxin-antitoxin RNase, primary screen, biochemical, fluorescence, uHTS. FAM/BHQ RNA-DNA oligo cleavage fluorescence, 5 h. activation, % at 20 µM. 350,000 tested, 0.32% active. AID 504720, 2011; in the data active means activation above about 50%
Rv3671c inh – Rv3671c serine protease inhibitors, primary screen, biochemical, fluorescence polarization, M. tuberculosis H37Rv; P9WHR9; inhibition, % at 5.96 µM; 320,000 tested, 0.048% active; AID 2606, 2010; in the data active means inhibition above about 38%;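 further: extracellular domain of Rv3671c used as enzyme; 0% = enzyme with DMSO and 100% = no enzyme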
An asterisk follows results filed as active; i = inactive; ? = inconclusive; nt = not tested or not shown; + = active, no number. The list is not random: actives were taken first. Their share in the collection is about 0.97%.

SMILES | Mtb bLac sens | RecA splice inh | TcdB GH inh | Mtb UGM inh | MazF activator | Rv3671c inh
Cc1ccc2c(C)c3ccc4ccccc4c3c[n+]2c1 | nt | nt | 11* | nt | -6 | nt
Cc1ccccc1C1C(C#N)=C2NC(=O)c3c(sc4c3CCCCC4)N2C2=C1C(=O)CC(C)(C)C2 (configuration not stated) | -5 | 0 | nt | 1 | nt | 3
N=C(N)c1ccc(/C=C/c2ccc(C(=N)N)cc2O)cc1 | 35 | -12 | 1 | 0 | 60* | 0
COCC(=O)Nc1c(C(=O)Nc2ccc3c(c2)OCO3)oc2ccccc12 | -1 | -16 | 2 | 1 | -4 | -11
C[C@@H](NC(=O)[C@H]1[C@H](CO)[C@H]2Cn3c(cccc3=O)[C@H]2N1Cc1ccncc1)c1ccccc1 | nt | nt | 0 | nt | nt | nt
O=C(O)c1ccccc1C(=O)OCCCCOC(=O)c1ccccc1C(=O)O | 9 | 0 | nt | 11* | -6 | 2
COc1ccc2nc3ccccc3nc2c1NC(=O)c1ccc(Cl)cc1Cl | -2 | -29 | nt | 37* | + | 5
COC1(OC)N=C(N)C2(C#N)C(c3ccccc3)NC(C)=CC12C#N (configuration not stated) | 0 | -9 | nt | 0 | -4 | 4
COc1cccc(Nc2nc(-c3ccccc3O)nc3ccccc23)c1 | -4 | -3 | 0 | -1 | 75* | -52
C[C@H]1CCCCO[C@H](CN(C)C(=O)Nc2ccc(F)cc2)[C@@H](C)CN([C@@H](C)CO)C(=O)c2cc(NC(=O)NC3CCCCC3)ccc2O1 | nt | nt | 1 | nt | nt | nt
CN1C(=O)C(Cc2ccc3c(c2)OCO3)C(=O)N(C)C1=O | -5 | 30* | nt | 0 | nt | -8
COc1cc(/C=N/Nc2nc3ccccc3[nH]2)ccc1O | 7 | 3 | 20* | -4 | -2 | 11
CC(=O)/C(N=Nc1ccc(C(=O)O)cc1[N+](=O)[O-])=C(\C)O | 0 | 3 | 0 | 1 | 9 | 1
COc1ccc(-c2csc(N(Cc3ccco3)C(=O)c3cccs3)n2)cc1 | 53 | 1 | 0 | 0 | 64* | -28
Cc1noc(C)c1NC(=O)N(C)C[C@H]1OCCCC[C@H](C)Oc2ccc(NS(=O)(=O)c3c(C)noc3C)cc2C(=O)N([C@@H](C)CO)C[C@@H]1C | nt | nt | 1 | nt | nt | nt
Cc1cc(O)cc(O)c1C=NCc1ccco1 | -4 | -4 | 1 | 0 | 90* | 6
O=C(CC(c1ccccc1)c1ccccc1)Nc1ccc(O)cc1 | -5 | 5 | 13* | 1 | 0 | 3
C/C(=N\NS(=O)(=O)c1ccc([N+](=O)[O-])cc1)c1c[nH]c2ccccc12 | 1 | -1 | -1 | -3 | 52* | 6
COc1ccc(Nc2ccc(Nc3ccc(OC)cc3)nn2)cc1 | 2 | -2 | 1 | 2 | 5 | -2
COc1ccc(C2CC(c3ccccc3OC(C)=O)=NN2C(=O)/C=C/c2ccccc2)cc1OC (configuration not stated) | 4 | 25 | nt | 2 | 5 | -17
CCOC(=O)N(C)C[C@H]1OCc2ccccc2-c2c(n(C)c3ccccc23)C(=O)N([C@@H](C)CO)C[C@H]1C | nt | nt | 2 | nt | nt | nt
CC(C)=CCN1CCN(CC#Cc2ccccc2)CC1CCO (configuration not stated) | 0 | 0 | 0 | 0 | 3 | 5
CNC(C)C(=O)NC(C(=O)N1CCCC1C(=O)NNc1ccccc1)C(C)C (configuration not stated) | ? | nt | -2 | 0 | -4 | -3
CCCCCCOC(=O)c1ccccc1NC(=O)/C=C/C(=O)O | 2 | 67* | nt | 3 | -5 | 5
COc1ccc(Br)cc1[C@H]1[C@@H]2C=CCC[C@@]2(C)C(=O)N1Cc1ccccc1 | 3 | 32* | -1 | 1 | 7 | -2
SMILES | Mtb bLac sens | RecA splice inh | TcdB GH inh | Mtb UGM inh | MazF activator | Rv3671c inh
CC(=O)N(C)C[C@H]1Oc2ncc(C#Cc3ccncc3)cc2C(=O)N([C@@H](C)CO)C[C@H]1C | nt | nt | 0 | nt | nt | nt
C[C@H](CO)N1C[C@H](C)[C@@H](CN(C)C(=O)Nc2ccc(C(F)(F)F)cc2)Oc2c(cccc2N(C)C)C1=O | -6 | nt | 14* | -1 | 6 | -3
CO[C@H]1CN(C)C(=O)c2ccc(NS(=O)(=O)c3cccc(C)c3)cc2OC[C@@H](C)NC[C@H]1C | nt | nt | 1 | nt | nt | nt
Cc1ccc(SCc2[nH]nc3c2C(C(C)C)C(C#N)=C(N)O3)cc1 (configuration not stated) | -1 | 7 | nt | 0 | 1 | 2
CN1C(=O)c2cc(NC(=O)c3cccc(F)c3)ccc2OC[C@H]2O[C@@H](CC(=O)NCC3CC3)CC[C@H]21 | nt | nt | 5 | nt | nt | nt
CCOC(=O)CSc1nc2sc3c(c2c(=O)n1C1CCCCC1)CCN(C)C3 | 64 | 34* | nt | 1 | 4 | -1
Cc1cc2cc(C(c3nnnn3Cc3ccco3)N3CCc4ccccc43)c(=O)[nH]c2cc1C (configuration not stated) | 84 | 16 | nt | -1 | 79* | 4
COc1ccccc1-c1cc(C(F)(F)F)nc(S(=O)(=O)CCCC(=O)NC(C)C)n1 | 44 | 22 | nt | -2 | 2 | 4
O=C(C[C@@H]1CC[C@H]2[C@@H](COC[C@H](O)CN2S(=O)(=O)c2ccc(Oc3ccccc3)cc2)O1)Nc1ccccc1 | nt | nt | 1 | nt | nt | nt
O=C1c2ccccc2C(=O)c2c(Nc3ccc(CCO)cc3)ccc(O)c21 | ? | 17 | 1 | 0 | 3 | -4
Cc1ccc([N+](=O)[O-])cc1 | -6 | nt | -1 | 1 | 13 | 5
CC(=O)OCCn1c2nc(=O)[nH]c(=O)c-2nc2cc(C)c(C)cc21 | 8 | i | -2 | 108* | 480* | nt
C/C=C/c1cnc2c(c1)C(=O)N([C@H](C)CO)C[C@H](C)[C@H](CN(C)C(=O)c1cnccn1)O2 | nt | nt | 0 | nt | nt | nt
Cc1ccc(S(=O)(=O)N2CCN=C2SCc2ccc(Cl)c(Cl)c2)cc1 | 5 | 1 | nt | 1 | + | -10
COc1cccc(S(=O)(=O)N[C@H]2CC[C@H](CC(=O)NCc3ccccc3)O[C@H]2CO)c1 | nt | nt | 1 | nt | nt | nt
O=C(NCc1ccc(F)cc1)[C@@H]1[C@@H](CO)[C@@H]2Cn3c(cccc3=O)[C@H]1N2CC1CCCC1 | nt | nt | 1 | nt | nt | nt
CC1=NN(c2nc(-c3ccc(Cl)cc3)cs2)C(=O)C1 | -2 | 26 | nt | 1 | -9 | -5
Cc1cc(C(C)(C)C)cc(CN2CCN(S(=O)(=O)c3cccs3)CC2)c1O | nt | nt | 11* | nt | -24 | nt
O=C1C(Nc2ccccc2)=C(N2CCCCC2)C(=O)c2ccccc21 | 40 | 46* | nt | -1 | -21 | -137
CC(=O)Nc1ccc(NC2=C/C(=N/S(=O)(=O)c3cccs3)c3ccccc3C2=O)cc1 | 13 | nt | 0 | 1 | -1 | -178
CCOc1ccc(-n2c(O)c(/C=C3\C=Nc4ccccc43)c(=O)[nH]c2=O)cc1 | 16 | 8 | 0 | ? | 120* | -16
